What all share (test): NCI-60 one-dose screen, 48 h (100 = growth as untreated, 0 = no growth, -100 = all killed)
One assay concerns SK-MEL-2 melanoma. The settings on record: 10 µM unless noted.
In the next assay the test system is EKVX NSCLC. The settings on record: 10 µM unless noted.
The subject of another assay is SN12C renal. The conditions noted are these: 10 µM unless noted.
For another assay, the system named is UO-31 renal. The settings on record: 10 µM unless noted.
The test system of another assay is ACHN renal. The settings on record: 10 µM unless noted.
In a further assay the test system is CAKI-1 renal. The settings on record: 10 µM.
For the next assay, the system named is A498 renal. The settings on record: 10 µM unless noted.
The next assay has as its system CCRF-CEM leukemia. The settings on record: 10 µM unless noted.
The next assay deals with MOLT-4 leukemia. The settings on record: 10 µM unless noted.
For the next assay, the system named is RPMI-8226 leukemia. The conditions noted are these: 10 µM unless noted.
The next assay concerns OVCAR-8 ovarian. The conditions noted are these: 10 µM unless noted.
Another assay has as its system OVCAR-5 ovarian. The settings on record: 10 µM unless noted.
Another assay has as its system OVCAR-4 ovarian. The settings on record: 10 µM unless noted.
The next assay deals with SK-OV-3 ovarian. The conditions noted are these: 10 µM unless noted.
A further assay deals with IGROV1 ovarian. The conditions noted are these: 10 µM unless noted.
Another assay deals with OVCAR-3 ovarian. The settings on record: 10 µM unless noted.
The test system of the next assay is NCI/ADR-RES ovarian. The settings on record: 10 µM unless noted.
The subject of the next assay is HS 578T breast. The settings on record: 10 µM unless noted.
For a further assay, the system named is SR leukemia. The settings on record: 10 µM unless noted.

Structures are written as SMILES. The panel holds about 83,000 compounds, 20% with a hit somewhere; the sample as a whole holds those more often.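 A percent growth of 40 corresponds to 60% growth inhibition; 0 means no net growth; -100 means all cells died. Active threshold: below 10.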 Unmarked numbers belong to inactive results. The source made the active and inactive calls.

For the compound `CCC(CC(C)C)Nc1ccc(NC(CC)CC(C)C)cc1` (stereo not given), the growth is 86.4% with SK-MEL-2 melanoma; 81.4% with EKVX NSCLC; 96.3% in the assay on SN12C renal; 93% with UO-31 renal; 95.3% in the assay with ACHN renal; 99.1% in the assay with CAKI-1 renal. Also, the growth in the assay with A498 renal was 94.1%; in the assay on CCRF-CEM leukemia it was 10.4%; in the assay with MOLT-4 leukemia, 34.5%; in the assay with RPMI-8226 leukemia it was -5.42% (active); in the assay with OVCAR-8 ovarian, 87.6%; in the assay on OVCAR-5 ovarian, 108%. The growth is 75.8% in the assay on OVCAR-4 ovarian; 94.4% in the assay with SK-OV-3 ovarian; 83.9% in the assay on IGROV1 ovarian; -6.06% (active) in the assay on OVCAR-3 ovarian; 96.6% with NCI/ADR-RES ovarian.
With `O=c1c2ccccc2[nH]n1Cc1ccc2c(c1)OCO2`, the growth with SK-MEL-2 melanoma is 104%; in the assay on EKVX NSCLC, 105%; with SN12C renal, 101%; in the assay with UO-31 renal, 92.7%; in the assay with ACHN renal, 103%; in the assay on CAKI-1 renal, 104%. In addition, the growth in the assay on A498 renal is 90.3%; in the assay on MOLT-4 leukemia, 97.4%; in the assay on RPMI-8226 leukemia it was 90.5%; in the assay with OVCAR-8 ovarian, 104%; in the assay on OVCAR-5 ovarian it was 95.7%; in the assay with OVCAR-4 ovarian, 105%. Besides, the growth in the assay with IGROV1 ovarian is 111%; in the assay with OVCAR-3 ovarian it was 104%; in the assay on HS 578T breast it was 103%; with NCI/ADR-RES ovarian it was 113%.
Take `CCn1c(SCC(=O)c2ccc(Br)cc2)nnc1-c1cc2c([nH]c3ccccc32)c(-c2cccc(O)c2)n1`: the growth was 69.9% in the assay on SK-MEL-2 melanoma; 67.2% in the assay on EKVX NSCLC; 96.5% in the assay on SN12C renal; 70.4% with UO-31 renal; 60.5% with ACHN renal; 83.7% in the assay with CAKI-1 renal. The growth in the assay on A498 renal was 73.5%; with CCRF-CEM leukemia, 78.5%; in the assay with RPMI-8226 leukemia, 69.4%; in the assay with OVCAR-8 ovarian it was 77.5%; in the assay with OVCAR-5 ovarian, 95.1%; in the assay with OVCAR-4 ovarian it was 71.4%. Besides, the growth was 86.7% with SK-OV-3 ovarian; 88.5% in the assay with IGROV1 ovarian; 80.4% in the assay on OVCAR-3 ovarian; 73.7% in the assay with HS 578T breast; 81.1% with NCI/ADR-RES ovarian.
On to `O=C(NCCNc1nccc(-c2c(-c3cccc(O)c3)nc3sccn23)n1)Nc1cccc(C(F)(F)F)c1`, for which the growth with SK-MEL-2 melanoma is 54.4%; in the assay on EKVX NSCLC, 91.2%; with SN12C renal, 70.7%; in the assay on UO-31 renal, 75.2%; in the assay on ACHN renal, 85.1%; in the assay with CAKI-1 renal it was 90.3%. Besides, the growth is 23.1% in the assay with CCRF-CEM leukemia; 59.8% with MOLT-4 leukemia; -4.81% (active) with RPMI-8226 leukemia; 41.2% in the assay on OVCAR-8 ovarian; 117% in the assay on OVCAR-5 ovarian; 110% with OVCAR-4 ovarian. Also, the growth with SK-OV-3 ovarian was 85%; in the assay on IGROV1 ovarian, 65.6%; with OVCAR-3 ovarian it was 76.7%; in the assay on NCI/ADR-RES ovarian, 108%.
Consider `Nc1ncc(-c2ccc3ncnc(Nc4cncc(Cl)c4)c3c2)cn1`, for which the growth in the assay on SK-MEL-2 melanoma is 66.4%; in the assay on EKVX NSCLC it was 33%; with SN12C renal, 69.8%; in the assay on UO-31 renal, 41.9%; with ACHN renal it was 41.6%; with A498 renal, 0.263% (active). The growth with CCRF-CEM leukemia was 84.5%; in the assay on MOLT-4 leukemia, 77.8%; in the assay on SR leukemia, 73.8%; in the assay with RPMI-8226 leukemia it was 50.1%; with OVCAR-8 ovarian, 76.8%; in the assay with OVCAR-5 ovarian, 52%. Moreover, the growth was 66.8% with OVCAR-4 ovarian; 46.5% with SK-OV-3 ovarian; 7.85% (active) in the assay on IGROV1 ovarian; 59.9% in the assay with OVCAR-3 ovarian; 61.6% with HS 578T breast.
As to `Oc1ccccc1/C=N/c1ccccn1`, the growth with SK-MEL-2 melanoma was 97.8%; with EKVX NSCLC it was 112%; in the assay with SN12C renal, 116%; in the assay on UO-31 renal it was 92.1%; in the assay on ACHN renal, 106%; in the assay with CAKI-1 renal it was 104%. Moreover, the growth in the assay on A498 renal was 89.5%; in the assay with CCRF-CEM leukemia it was 116%; with MOLT-4 leukemia, 102%; with SR leukemia it was 104%; in the assay with RPMI-8226 leukemia, 78%; with OVCAR-8 ovarian, 95%. For the same compound, the growth with OVCAR-4 ovarian was 106%; with SK-OV-3 ovarian, 99.6%; with OVCAR-3 ovarian, 111%; in the assay on HS 578T breast, 143%.
In the case of `O=C(Nc1ccc(-n2ccc3c(NC(=O)c4ccccc4)nccc32)cc1)c1cccc(C(F)(F)F)c1`, the growth is 46.1% in the assay with SK-MEL-2 melanoma; 52.7% in the assay on EKVX NSCLC; 39.8% in the assay on SN12C renal; 23.7% in the assay on UO-31 renal; 33.4% in the assay on ACHN renal; 19.4% in the assay on CAKI-1 renal. The growth with MOLT-4 leukemia is 18.6%; in the assay on SR leukemia, -2.23% (active); in the assay on RPMI-8226 leukemia, 6.14% (active); with OVCAR-8 ovarian, 30.4%; in the assay on OVCAR-5 ovarian it was 52.5%; in the assay on OVCAR-4 ovarian, 108%. The growth in the assay with SK-OV-3 ovarian is 36.2%; with IGROV1 ovarian it was 33.3%; in the assay with OVCAR-3 ovarian, 20.9%; with NCI/ADR-RES ovarian, 19.8%.
As for `COc1ccc(-c2nn(-c3ccc(NC(=O)Nc4ccc(Cl)c(Cl)c4)cc3)cc2-c2ccncc2)cc1Cl`, the growth in the assay on SK-MEL-2 melanoma was -35.5% (active); in the assay on EKVX NSCLC it was 21.5%; in the assay with SN12C renal, 20.5%; in the assay with UO-31 renal, 16.9%; in the assay on ACHN renal, 14.8%; in the assay on CAKI-1 renal, 3.8% (active). Besides, the growth in the assay with A498 renal was 10.7%; in the assay on CCRF-CEM leukemia, 12.6%; in the assay with MOLT-4 leukemia, 10.5%; with SR leukemia, 5.18% (active); in the assay on RPMI-8226 leukemia, -30% (active); in the assay with OVCAR-8 ovarian it was 11.6%. The growth in the assay on OVCAR-5 ovarian is 22.6%; in the assay with OVCAR-4 ovarian, 49.4%; with SK-OV-3 ovarian, 34.6%; in the assay on OVCAR-3 ovarian, 7.34% (active); in the assay with NCI/ADR-RES ovarian, 12.8%.
Turning to `CC(C)C1(C(C)C)NC(=O)NC1=O`, the growth is 108% in the assay with SK-MEL-2 melanoma; 92.7% in the assay with EKVX NSCLC; 99% with SN12C renal; 78.4% with UO-31 renal; 106% with ACHN renal; 88.9% with CAKI-1 renal. In addition, the growth in the assay with A498 renal was 93.8%; with CCRF-CEM leukemia, 93.7%; in the assay with MOLT-4 leukemia it was 97.6%; in the assay with RPMI-8226 leukemia it was 117%; in the assay with OVCAR-8 ovarian it was 110%; in the assay with OVCAR-5 ovarian, 101%. For the same compound, the growth is 107% in the assay with OVCAR-4 ovarian; 108% in the assay on SK-OV-3 ovarian; 99.4% in the assay on IGROV1 ovarian; 110% in the assay with OVCAR-3 ovarian; 92.6% in the assay on HS 578T breast; 103% with NCI/ADR-RES ovarian.

(Values after PubChem BioAssay (NCI).)
